In the supplement of paper PMC9337992:
± gives the standard deviation of the averaged measurements.

These compounds were tested on MDAMB436 (assay: cell proliferation (confluence) relative to DMSO control; higher = less growth inhibition). Conditions: 5 uM; 6 d.
Procedure: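 Epigenetic chemical probe screen: 15 TNBC cell lines, 500 cells per well in 384-well plates, treated with 5 uM of each of 36 SGC probes for 6 d. Confluency was imaged by IncuCyte ZOOM and normalised to DMSO control wells. Four replicate wells per compound.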

With `CN(C)[C@H]1CN(C2CCc3cccc(F)c32)C[C@@H]1c1ccc(N2CCN(S(C)(=O)=O)CC2)cc1` (some centres not stated) as the compound, how does the cell proliferation read?
The cell proliferation was 93.7 ± 2.8%.

Which cell proliferation does the source give for `O=C(/C=C/N1C[C@H]2C[C@@H]1CN2c1ccccn1)c1ccccc1O` here?
Its cell proliferation is 95.4 ± 3.6%.

For `O=C(NCC(=O)N1CCCC1)Nc1ccc2cnccc2c1`, which cell proliferation is on record?
Its cell proliferation is 79.4 ± 7.8%.

`CCOC(=O)CCNc1cc(N2CCc3ccccc3CC2)nc(-c2cccnc2)n1` was tested. Which cell proliferation did it give?
Its cell proliferation is 94.2 ± 5.3%.

For `Cc1cc(=O)n(C)c2cc(N3C(=O)CC[C@H](NS(=O)(=O)CC(C)C)[C@H]3c3ccc(Cl)cc3)ccc12`, which cell proliferation is on record?
The cell proliferation was 73.3 ± 14%.

For `COc1ccccc1S(=O)(=O)Nc1ccc2c(c1)CN(C)C(=O)N2`, which cell proliferation is on record?
Its cell proliferation is 57 ± 5.5%.

How did the cell proliferation turn out when `CCCc1cc(C)[nH]c(=O)c1CNC(=O)c1cc(-c2ccc(N3CCN(C(C)C)CC3)nc2)cc2c1cnn2C(C)C` was run?
The cell proliferation was 71.1 ± 4.1%.

Which cell proliferation does the source give for `COc1cc2c(NC3CCN(C(C)C)CC3)nc(C3CCCCC3)nc2cc1OCCCN1CCCC1` here?
The cell proliferation was 99.08 ± 0.28%.

For `O=C([C@@H](Cc1cccc(C(F)(F)F)c1)NS(=O)(=O)c1cc(F)c2c(c1)CCNC2)N1CCCC1`, which cell proliferation is on record?
Its cell proliferation is 84.5 ± 12%.

For `CC(C)N(CCCNC(=O)Nc1ccc(C(C)(C)C)cc1)C[C@H]1O[C@@H](n2cc(Br)c3c(N)ncnc32)[C@H](O)[C@@H]1O`, which cell proliferation is on record?
The cell proliferation was 90.4 ± 6.8%.

`O=C(c1ccc(C(=O)N2CCC(N3CCCC3)CC2)c(Nc2ccccc2)c1)N1CCC(N2CCCC2)CC1` was tested. Which cell proliferation did it give?
The cell proliferation was 95.2 ± 2.8%.

How did the cell proliferation turn out when `CCC(=O)N1CCOc2c(cc(-c3ccc(OC)c(OC)c3)cc2OC[C@H]2CCCN(C)C2)C1` was run?
Its cell proliferation is 72.3 ± 4.5%.

With `CCn1cc(-c2cccc(C(F)(F)F)c2)c2sc(C(=N)NC3CCS(=O)(=O)CC3)cc2c1=O` as the compound, how does the cell proliferation read?
The cell proliferation was 50.4 ± 30%.

How did the cell proliferation turn out when `COc1cc(C#N)ccc1S(=O)(=O)Nc1ccc2c(c1)cc(C)c(=O)n2C` was run?
Its cell proliferation is 75.5 ± 5.1%.

With `CCCc1cc(C)n(C)c(=O)c1CN(C)C(=O)c1cc(-c2ccc(N3CCN(C(C)C)CC3)nc2)cc2c1cnn2C(C)C` as the compound, how does the cell proliferation read?
The cell proliferation was 96.6 ± 3.2%.

With `COc1ccccc1C(=O)Nc1cc2c(cc1N1CCCC1)n(C)c(=O)n2C` as the compound, how does the cell proliferation read?
The cell proliferation was 77 ± 3.6%.

With `CC[C@H](C)n1cc(C)c2c(C(=O)NCc3c(C)cc(C)[nH]c3=O)cc(-c3ccc(N4CCNCC4)nc3)cc21` as the compound, how does the cell proliferation read?
The cell proliferation was 89.7 ± 1.7%.

For `CCOC(=O)CCNc1cc(N2CCc3ccccc3CC2)nc(-c2ccccn2)n1`, which cell proliferation is on record?
Its cell proliferation is 16.1 ± 3%.

For `Cn1cc(CCn2cnc(-c3cnn(C)c3)c2-c2ccc(C#N)cc2)cn1`, which cell proliferation is on record?
The cell proliferation was 83.2 ± 14%.

With `CC(C)Oc1ccc(-c2c[nH]cc2CN(C)CCO)cc1` as the compound, how does the cell proliferation read?
The cell proliferation was 84.9 ± 4.5%.

`CCCc1cc(C)[nH]c(=O)c1CNC(=O)c1cc(-c2ccnc(N3CCN(C)CC3)c2)cc2c1cnn2C(C)C` was tested. Which cell proliferation did it give?
Its cell proliferation is 90.2 ± 6.6%.

Which cell proliferation does the source give for `CCN(C(=O)CO)[C@H]1CN(/C(=N\C#N)Nc2cccc(OC(F)F)c2)N=C1c1ccc(Cl)c(Cl)c1` here?
The cell proliferation was 93.5 ± 3.8%.

`COc1c(C)cc(NC(=O)c2nn(Cc3ccc(F)cc3)c3c2CN(C(=O)c2ccc[nH]2)C[C@]3(C)C(N)=O)cc1C` was tested. Which cell proliferation did it give?
Its cell proliferation is 69.4 ± 14%.

Which cell proliferation does the source give for `CNCCN1CCC(OCc2ccccc2)CC1` here?
The cell proliferation was 76.5 ± 6.8%.

Which cell proliferation does the source give for `CCCOc1ccn2c(C(C)=O)cc(-c3ccccc3S(C)(=O)=O)c2c1` here?
Its cell proliferation is 81.7 ± 14%.

Which cell proliferation does the source give for `COc1cc(-c2cn(C)c(=O)c3cnccc23)c(OC)cc1CN(C)C` here?
The cell proliferation was 77.2 ± 7.8%.

Which cell proliferation does the source give for `O=C(NC[C@H](O)CN1CCc2ccccc2C1)c1ccnc(NC2CCC2)c1` here?
The cell proliferation was 57.5 ± 18%.

Which cell proliferation does the source give for `COc1cc2c(cc1OCCCN1CCCC1)N=C(N)C21CCC1` here?
The cell proliferation was 95.3 ± 6%.

`CC(C)Oc1ccc(-c2c[nH]cc2CN(C)CCN)cc1` was tested. Which cell proliferation did it give?
Its cell proliferation is 59.9 ± 20%.

`COc1ccc(CCc2nc3cc(-c4c(C)noc4C)ccc3n2C[C@H](C)N2CCOCC2)cc1Cl` was tested. Which cell proliferation did it give?
Its cell proliferation is 57.3 ± 19%.

How did the cell proliferation turn out when `Clc1cc2c(NC3CCCC3)nnc(-c3ccncc3)c2cc1Cl` was run?
Its cell proliferation is 93.5 ± 1.4%.

How did the cell proliferation turn out when `Cc1nnc2c3ccccc3c(N[C@@H](C)[C@H](c3ccccc3)N(C)C)nn12` [L-moses] was run?
Its cell proliferation is 80.8 ± 11%.
